Data from PubChem BioAssay AID2438 (Vanderbilt High Throughput Screening Facility, 2010).
Results with a measured potency or affinity are listed apart. Active and inactive are the calls of the source.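 How the source made its calls: active means dose curve whose fit quality R squared exceeds 0.5; inactive means the rest.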

Each compound was assayed against Muscarinic acetylcholine receptor M4 (Rattus norvegicus) (UniProt P08485) (assay: rat M4 receptor positive allosteric modulation check, dose response, selectivity assay for M1 muscarinic PAM project, cell-based, CHO-K1 rat M4/Gqi5, Fluo-4 calcium, ACh EC20 (AID 2438)). Settings: ACh EC20 potentiation; series mostly up to 30 µM; percent of max ACh response: at the top concentration.
Chain of Muscarinic acetylcholine receptor M4 (Rattus norvegicus) (P08485 whole entry, looked up): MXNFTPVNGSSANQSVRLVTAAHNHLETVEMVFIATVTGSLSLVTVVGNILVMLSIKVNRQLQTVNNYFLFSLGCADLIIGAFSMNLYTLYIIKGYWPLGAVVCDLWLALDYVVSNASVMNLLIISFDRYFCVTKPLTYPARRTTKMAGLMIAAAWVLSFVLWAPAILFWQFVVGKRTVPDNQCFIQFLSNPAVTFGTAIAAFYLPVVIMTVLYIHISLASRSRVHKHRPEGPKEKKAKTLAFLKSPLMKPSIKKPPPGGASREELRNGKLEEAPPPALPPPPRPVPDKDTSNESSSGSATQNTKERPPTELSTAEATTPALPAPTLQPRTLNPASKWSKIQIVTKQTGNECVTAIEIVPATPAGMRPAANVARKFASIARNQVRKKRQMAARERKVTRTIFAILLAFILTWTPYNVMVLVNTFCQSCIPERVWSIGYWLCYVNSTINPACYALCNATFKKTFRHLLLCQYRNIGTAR

Percent of max ACh response, inactive:
Cc1cc(NC(=O)CS(=O)(=O)c2cn(Cc3cc(Br)ccc3F)c3ccccc23)no1 16.2%
O=C1C(=O)N(Cc2ccc(Oc3ccccc3)cc2)c2ccc(OC(F)(F)F)cc21 14.5%
Cn1cc(-c2ccc(CN3C(=O)C(=O)c4ccccc43)c(F)c2)cn1 18%
Cn1cc(-c2cc(F)c(CN3C(=O)C(=O)c4ccccc43)c(F)c2)cn1 15.7%
